PfHsp90 yeast 2 = inhibits growth of yeast expressing Plasmodium falciparum Hsp90; inhibition, % at 9.4 µM; AID 504621; actives 0.32% (n = 310,000); S. cerevisiae expressing PfHsp90, BacTiter-Glo ATP, 48 h; yeast lacking PDR1 and PDR3 efflux regulators;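 active means every replicate shows inhibition above about 80%, whatever the replicate mean, limit read from the data; inconclusive means mean inhibition reaches the set limit but some replicate falls short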;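 further: 0% = DMSO neutral controls and 100% = 20 µM radicicol positive controls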
SKKanGAS inh = SKKanGAS growth inhibition. S. pyogenes SKKanGAS, kanamycin growth, BacTiter-Glo, 6 h. inhibition, % at 7.5 µM. actives 1.3% (n = 300,000). AID 1662;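 active means mean replicate score, as percent of positive control median, at least 50; inconclusive means mean below 50 but one replicate at or above 50; inactive means mean and every replicate below 50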;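 further: strain carries kanamycin resistance gene driven by streptokinase promoter and grows in 40 µg/ml kanamycin; loss of luminescence reflects streptokinase promoter inhibition or plain growth inhibition; 0% = median of DMSO wells and 100% = positive control at its reference dose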
Calb FLC = C. albicans growth modulation with fluconazole; actives 0.57% (n = 300,000); C. albicans CaCi-2 (fluconazole-resistant clinical isolate) + fluconazole, Alamar Blue growth, 48 h; growth inhibition, % (concentration not given with the values);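 active means growth inhibition above about 58% in most replicates, limit read from the data, passing the limit was not always enough; inconclusive means exactly half the replicates above a set limit; inactive means most replicates below a set limit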;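 further: all wells also contain fluconazole at 8 µg/ml as a sub-toxic cotreatment; 0% = median of DMSO wells and 100% = median of geldanamycin control wells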
tim10-1 inh = growth inhibitors of tim10-1 mutant yeast. S. cerevisiae tim10-1 ts strain growth, BacTiter-Glo, 24 h. inhibition, % at 20 µM. actives 2.2% (n = 330,000). AID 463190;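 active means inhibition of at least 40%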;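 further: mutant grown at 25 °C; 0% = DMSO wells with yeast and 100% = wells holding no yeast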
TIM10 inh = TIM10 yeast growth inhibition; S. cerevisiae TIM10 strain growth, BacTiter-Glo luminescence, 24 h; inhibition, % at 10 µM; actives 1.4% (n = 330,000);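 active means inhibition of 40% or more at the single tested concentration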;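 further: wild-type TIM10 isogenic control strain grown at permissive 25 °C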
tim23-1 inh = inhibits growth of tim23-1 mutant yeast; S. cerevisiae tim23-1 growth, BacTiter-Glo luminescence, 24 h; inhibition, % at 20 µM; actives 1.3% (n = 330,000);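 active means growth inhibition of the mutant yeast at or above 50%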;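 further: temperature-sensitive mutant grown at 25 °C; plate controls were DMSO-treated mutant yeast for no effect and medium wells lacking yeast for full effect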
tim10-1 conf = confirmation of tim10-1 mutant yeast growth inhibitors. AID 463213. shares compounds with tim10-1 inh. S. cerevisiae tim10-1 ts strain growth, BacTiter-Glo, 24 h. inhibition, % at 20 µM. actives 56% (n = 7,400);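 active means inhibition of yeast growth at or above a set limit in either of two repeat tests at 20 µM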;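 further: tim10-1 mutant grown at permissive 25 °C to find synthetic lethal compounds; 0% = DMSO yeast wells and 100% = medium wells without yeast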
The depositor's hits bear a star; ? = inconclusive; · = no result shown. The list is not random: actives were taken first. Their share in the collection is about 4.7%.

SMILES	PfHsp90 yeast 2	SKKanGAS inh	Calb FLC	tim10-1 inh	TIM10 inh	tim23-1 inh	others
C[C@H]1C(=O)O[C@@H]2CCN3CC=C(COC(=O)[C@](C)(O)[C@]1(C)O)[C@H]23	-24.7	·	·	16.4	4.5	3.8
Nc1ccccc1-[n+]1c(-c2ccccc2)cc(-c2ccccc2)cc1-c1ccccc1	-18.5	16.3	87.3*	2.8	26.7	17.9
CCCC1COC(Cn2cncn2)(c2ccc(Cl)cc2Cl)O1 (stereo not given)	106.6*	0.1	10.6	-46.2	-47.4	-402.1
CC1(c2ccc(Cl)cc2Cl)OCC(Cn2cncn2)O1 (stereo not given)	-2.3	-4.9	2.0	4.0	14.2	5.1
COc1cc(/C=C2\C[C@H]3[C@@H]4CC=C5C[C@@H](N6CCCC6)CC[C@]5(C)[C@H]4CC[C@]3(C)[C@H]2O)cc(OC)c1OC	-31.3	·	·	·	·	·
CCCCn1c(=O)c(C(=O)NCc2ccccc2Cl)c(O)c2ccccc21	-1.9	49.6*	-6.0	-29.1	-0.7	4.9
CN(C)c1ccc(/C=C/[N+](=O)[O-])cc1	-23.1	2.9	2.7	11.7	1.8	46.5
COc1cc2c(cc1/C=C/[N+](=O)[O-])OCO2	106.2*	5.9	29.7	·	·	·
O=C(Nc1cccnc1)c1c(O)c2c(n(Cc3ccccc3)c1=O)CCCC2	2.6	52.4*	-8.1	14.7	15.1	23.4
CC1=C(C)CC2(CC1)C(=O)NC(=O)NC2=O	-35.8	·	·	·	·	·
COc1ccc2c(c1)C1(C(=O)O)CC=CCC1(C(=O)O)C2 (stereo not given)	-17.7	·	·	·	·	·
O=c1c2ccccc2nc(/C=C/c2ccccc2O)n1-c1ccccc1O	-5.1	16.9	10.7	24.1	5.2	8.9
O=C(OC1CC2CCC(N2)C1C(=O)O)c1ccccc1 (stereo not given)	·	·	·	-9.3	4.9	3.6
O=c1c2ccccc2[se]n1-c1ccccc1	5.1	88.3*	·	55.2*	16.3	5.0	tim10-1 conf=89.6*
COCCNC(=O)c1c(NC(=O)c2ccc(Br)o2)n(Cc2ccccc2)c2nc3ccccc3nc12	8.8	61.3*	-12.1	30.8	16.4	17.5
CC(N)C(=O)NC1C2C(=C(O)CC(O)C2O)C(=O)OC1(C)C(Cl)Cl (stereo not given)	-2.3	·	·	·	·	·
CC1([N+](=O)[O-])COP(=O)(NC2CCCC2)OC1 (stereo not given)	22.8	·	·	·	·	·
CCn1c(O)c(C=Nc2ccc(S(N)(=O)=O)cc2)c(=O)n(CC)c1=S	5.2	-3.0	-4.7	9.9	2.2	9.7
CCCNC1=C(C)C(=O)C2=C(C1=O)C(COC(N)=O)[C@]1(OC)C3NC3CN21 (stereo not given in full)	-10.3	109.5*	11.3	2.7	6.4	6.3
CCOc1cc2c(cc1OCC)-n1cccc1C(c1ccc(OC(F)F)cc1)NC2 (stereo not given)	15.5	1.8	-0.6	15.5	1.9	16.6
CN(C)C1C(=O)C(C(N)=O)=C(O)C2(O)C(=O)C3=C(O)c4c(O)cccc4C(C)(O)C3C(O)C12 (stereo not given)	-8.5	105.0*	·	14.2	-5.0	5.4
Cc1nc2c(-c3ccc(F)cc3)c(C)nn2c(C)c1CCC(=O)N1CCC2(CC1)OCCO2	·	-5.6	4.3	40.1*	13.1	8.5	tim10-1 conf=26.1
O=c1oc2ccccc2c(O)c1C(c1ccc([N+](=O)[O-])cc1)c1c(O)c2ccccc2oc1=O	-34.5	61.9*	-3.2	·	·	·
CCCCn1c(O)c(C(C)=Nc2ccc(OCC)cc2)c(=O)[nH]c1=O	-13.7	65.4*	-2.5	22.0	7.2	37.0
N#CC1c2ccccc2-n2nncc2CN1S(=O)(=O)c1ccccc1 (stereo not given)	-13.3	·	·	·	·	·
SMILES	PfHsp90 yeast 2	SKKanGAS inh	Calb FLC	tim10-1 inh	TIM10 inh	tim23-1 inh	others
C[C@]12CCC3C(CC[C@@H]4[C@H]5O[C@H]5CC[C@]34C)C1CC[C@@H]2O (stereo not given in full)	20.7	·	·	·	·	·
COc1cc2cc(C(=O)N3CC(COS(C)(=O)=O)c4ccc(O)cc43)[nH]c2c(OC)c1OC (stereo not given)	104.4*	·	·	·	·	·
O=[N+]([O-])c1ccc(C2[C@H]3C(c4ccccc4)=NC4(CCCC4)N23)cc1 (stereo not given in full)	0.4	-3.1	99.4*	24.3	3.5	6.5
COC(=O)C(O)(c1ccc(N=Cc2ccccc2O)c(C)c1)C(F)(F)F (stereo not given)	-38.0	-0.6	1.6	-2.4	-6.9	4.7
CN1C(=O)C(=Cc2ccccc2Oc2ccc(Cl)cc2)C(=O)N(C)C1=O	-19.4	11.1	-7.7	-3.4	-4.9	29.3
CCCC/C(C)=C/[C@@H](NP(=O)(c1ccccc1)c1ccccc1)c1ccccc1	2.3	73.4*	4.6	35.9	19.4	34.6
Oc1ccccc1-[n+]1c(-c2ccccc2)cc(-c2ccccc2)cc1-c1ccccc1	15.2	-3.7	2.4	4.3	8.0	11.3
CC(C)(O)/C=C/C(=O)C(C)(O)C1C(O)CC2(C)C3CC=C4C(C=C(O)C(=O)C4(C)C)C3(C)C(=O)CC12C (stereo not given)	-5.2	·	·	·	·	·
N#CC(Br)Br	7.6	·	·	-19.0	1.4	-13.9
O=c1c2ccccc2nc(-c2ccccc2)n1-c1ccccc1	3.8	1.3	7.6	22.9	22.1	26.9
COC[C@H]1OC(=O)c2coc3c2[C@@]1(C)C1=C(C3=O)[C@@H]2CCC(=O)[C@@]2(C)C[C@H]1OC(C)=O	106.4*	·	·	·	·	·
CCCCn1c(=O)c(C(=O)NCc2ccccc2)c(O)c2ccccc21	-0.1	76.5*	40.9	-30.3	-11.2	26.4
C/C(=N\NC(=O)c1ccccc1O)c1c(O)n(C2CCCCC2)c(=O)[nH]c1=O	7.2	49.7*	-1.7	-4.8	1.0	3.3
CC1=CC(C)CC(C)OC(=O)CC(c2ccc(O)cc2)NC(=O)C(Cc2c(Br)[nH]c3ccccc23)N(C)C(=O)C(C)NC(=O)C(C)C1 (stereo not given)	104.8*	·	·	·	·	·
O=C(Nc1ccc(F)cc1)c1c(O)c2c(n(Cc3ccccc3)c1=O)CCCC2	5.0	-4.8	-4.1	10.7	17.0	11.1
CCCCn1c(=O)c(C(=O)NCc2ccncc2)c(O)c2ccccc21	4.9	58.3*	?	7.6	13.3	29.2
C[C@]12CCC3C(CC[C@H]4C[C@@H](O)CC[C@]34C)C1CCC2=O (stereo not given in full)	-4.5	·	·	-86.1	-151.5	-21.1
[O-]c1ccccc1-[n+]1c(-c2ccccc2)cc(-c2ccccc2)cc1-c1ccccc1	5.1	0.3	96.2*	23.7	9.5	16.0
